Test results published in PubChem BioAssay (Tox21).
Results filed as inconclusive are left out. Values without a mark were called inactive. Calls of active or inactive are those of the source. The call rests on the fitted dose curve.

Experiment: Nuclear factor erythroid 2-related factor 2/antioxidant responsive element (Nrf2/ARE) small molecule agonists: luciferase reporter gene qHTS assay in human keratinocytes (AID 1919969); further: nearly all actives have a fitted effect of over 35% in size
Settings: KeratinoSens HaCaT ARE-luciferase, luminescence, 24 h; series mostly up to 92.4 µM; activity, positive = activation: at the top concentration
Description: National Center for Advancing Translational Sciences [NCATS]
Division of Preclinical Innovation [DPI]
U.S. Environmental Protection Agency [EPA]
National Institutes of Environmental Health Sciences [NIEHS]
National Toxicology Program [NTP]
U.S. Food and Drug Administration [FDA]
Oxidative stress has been implicated in the pathogenesis of a variety of diseases ranging from cancer to neurodegeneration. The antioxidant response element (ARE) signaling pathway plays an important role in the amelioration of oxidative stress. The KeratinoSens (Givaudan, Switzerland) is an in vitro test method which quantifies luciferase induction as a measure of activation of Keap1-Nrf2-antioxidationt/electrophile response element (ARE) dependant pathway in HaCaT human keratinocytes stably transfected with a selectable plasmid. The KeratinoSens assay is a cell-based assay with a reporter cell line to detect potential skin sensitizers by their ability to induce the Nrf2/ARE-response. The activation of the report gene under culture conditions can be detected by ONE-Glo Luciferase Assay System (Promega, Madison, WI). This cell line has been used to screen the Tox21 10K compound library to identify agonists that induce oxidative stress. The cytotoxicity of the Tox21 compound library against the KS-ARE cell line was tested in parallel by measuring the cell viability using CellTiter- Fluor assay system (Promega, Madison, WI) in the same wells.
HaCaT derived cell line KeratinoSens were dispensed at 1,500 cells/5uL/well in 1536-well white wall/solid bottom plates using a Multidrop Combi (ThermoFisher Scientific, Waltham, MA) dispenser. After the assay plates were incubated at 37 C/5% CO2 for 5 h, 23 nL of compounds dissolved in DMSO, positive controls or DMSO only was transferred to the assay plate by a pintool workstation (Kalypsys, San Diego, CA). The plates were incubated at 37 C/5% CO2 for 23 h, followed by addition of 1uL/well of CellTiter-Fluor reagent into the assay plates using a Flying Reagent Dispenser (Aurora Discovery, San Diego, CA) for cell viability readout that measures cytotoxicity. After 1 h incubation at 37 C/5% CO2 the fluorescence intensity was measured using a ViewLux (PerkinElmer, Shelton, CT) plate reader. Then 4uL/well of One-Glo were added using a Flying Reagent Dispenser. After the plates were incubated at room temperature for 30 min, the luminescence intensity in the assay plates was measured using ViewLux plate reader.
On the % scale 0 is the no-effect control and ±100 the full control effect; potency means the concentration at half of the fitted maximal effect.

| SMILES | activity, positive = activation | Potency |
| --- | --- | --- |
| O=S(=O)(O)c1cc(O)ccc1O | 9.73% |  |
| CCCCN(CCO)CCCC | -7.73% |  |
| CCO[C@H](Cc1ccc(OCCc2ccc(OS(C)(=O)=O)cc2)cc1)C(=O)O | 4.63% [at 42.5 µM] |  |
| CCCCCCCCNC(C)C(O)c1ccc(SC(C)C)cc1 (stereo not given) | -37.5% [at 42.5 µM] |  |
| Cc1nc2sccn2c(=O)c1CCN1CCC(=C(c2ccc(F)cc2)c2ccc(F)cc2)CC1 | -38.3% [at 42.5 µM] |  |
| O=C[C@@H](O)[C@H](O)[C@H](O)CO | -7.44% |  |
| COc1ccc(C(=O)c2ccc(C)cc2)c(O)c1 |  | 31 µM (active) |
| CC(C)Cn1cnc2c1c(=O)n(C)c(=O)n2C | 1.34% [at 42.5 µM] |  |
| CC(C)(C)C(=O)c1ccccc1 | -0.363% |  |
| Cc1c(-c2cccnc2)c2ccccc2n1CCCCC(=O)O | 16.3% |  |
| Cc1[nH]nc2c1N=C(c1ccccc1Cl)c1cc([N+](=O)[O-])ccc1N2 |  | 54.5 µM (active) |
| COC(C)=O | -2.99% |  |
| Cc1cc(O)c(C(C)C)cc1Cl | 6.99% |  |
| CO[C@]12C[C@@H](COC(=O)c3cncc(Br)c3)CN(C)[C@@H]1Cc1cn(C)c3cccc2c13 | 17.5% [at 42.5 µM] |  |
| C=C[C@](C)(O)CC[C@@H]1[C@@]2(C)CCCC(C)(C)[C@@H]2CC[C@@]1(C)O | -45.6% |  |
| COC(=O)CC(C)CCC=C(C)C (stereo not given) |  | 68.6 µM (active) |
| COc1cc(C=C2CCC/C(=C\c3ccc(O)c(OC)c3)C2=O)ccc1O |  | 6.68 µM (active) |
| CC(C)c1ccccc1C(C)C | 4.35% |  |
| O=Cc1ccccc1S(=O)(=O)O | -6.4% |  |
| CCCCC(CC)CN=C(N)NC(N)=NCCCCCCN=C(N)NC(N)=NCC(CC)CCCC (stereo not given) | -37.8% [at 42.5 µM] |  |

| SMILES | activity, positive = activation | Potency |
| --- | --- | --- |
| Cc1[nH]c(C)c(Cl)c(=O)c1Cl | 3.75% [at 19 µM] |  |
| COc1cc(NS(=O)(=O)c2ccc(N)cc2)nc(C)n1 | 8.99% [at 42.5 µM] |  |
| CC(C)=CCOc1ccc(/C=C/C(=O)c2ccc(OCC=C(C)C)cc2OCC(=O)O)cc1 |  | 26.6 µM (active) |
| c1ccc(-c2nc[nH]c2-c2ccccc2)cc1 | 1.11% [at 42.5 µM] |  |
| Cc1cccc2c1cc1ccc3cccc4ccc2c1c34 | 5.33% |  |
| COc1cc(C(=O)OCCCN2CCCN(CCCOC(=O)c3cc(OC)c(OC)c(OC)c3)CC2)cc(OC)c1OC | -1.61% [at 42.5 µM] |  |
| CCCCC(CC)C(=O)OCCOCCOCCOCCOC(=O)C(CC)CCCC (stereo not given) | 14% |  |
| CC(=O)c1ccc2c(c1)N(CCCN1CCC(CCO)CC1)c1ccccc1S2 | 3.46% [at 42.5 µM] |  |
| C=CCCCCCCCCOC(C)=O | -5.98% |  |
| O=C1Cc2cc(CCN3CCN(c4nsc5ccccc45)CC3)c(Cl)cc2N1 | -4.55% [at 42.5 µM] |  |
| CCC(CN)=C(c1ccccc1)c1ccccc1 | -3.51% [at 42.5 µM] |  |
| CCCCCCC(C)OC(=O)COc1nc(F)c(Cl)c(N)c1Cl (stereo not given) | 7.31% |  |
| CCCCCCOc1ccccc1C(N)=O | 24% [at 42.5 µM] |  |
| CC(=O)c1ccc2c(c1)Cc1ccccc1-2 | 13.3% |  |
| CCCC1CCOC(C)S1 (stereo not given) | 3.77% |  |
| CC(C)COC(=O)C(C)C | -8.99% |  |
| C[C@H]1c2cccc(O)c2C(O)=C2C(=O)[C@]3(O)C(O)=C(C(N)=O)C(=O)[C@@H](N(C)C)[C@@H]3[C@@H](O)[C@@H]21 | -9.9% [at 42.5 µM] |  |
| CCCCCc1ccc(O)cc1 |  | 34.4 µM (active) |
| CC[N+](CC)(CC)CCOc1ccc(/C=C/c2ccccc2)cc1 | -1.6% [at 42.5 µM] |  |
| CSC(=O)c1cccc2nnsc12 | -2.23% |  |
